Source: PubChem
p53 reactivation = qHTS assay for re-activators of p53 using a Luc reporter. H1299 p53-A138V BP100-luciferase reporter, luminescence, 24 h. 320,000 tested, 0.063% active. Potency, µM (series often up to 92.2 µM), without a hit: at the top dose activity change, positive = activation, hits mostly activators. AID 504706, 2011; active means well fitted activation curve with a large enough effect; inconclusive means small, poorly fitted or top-dose-only effect; inactive means no such curve, though single readings can be large or run the other way; further: potency means the concentration at half of the fitted maximal effect; % of control where 0% means no effect; nearly all actives have a fitted effect of over 45% in size
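H1299 (p53-null), stable ts p53-A138V + BP100-Luc; 1000 cells/well, Opti-MEM/10% FBS; cpd 4 pt, 1:5; 24 h, 37 deg C, 5% CO2; detection reagent 10 min RT; luminescence.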
Menin MLL FP TR = qHTS Assay for Inhibitors Targeting the Menin-MLL Interaction in MLL Related Leukemias: Competition With Texas Red Labeled MLL-derived Mutant Peptide; O00255; Menin + Texas Red MLL mutant peptide, fluorescence polarization; Potency, µM (highest dose often 61.6 µM), without a hit: top-dose FP activity change, negative = inhibition, most hits filed as inhibitors; 270,000 tested, 0.23% active; active means well fitted inhibition curve with a large enough effect in the polarisation, with a control signal flat, not every such curve was filed as active; inconclusive means small, poorly fitted or top-dose-only effect, or effect the other way, or a change in a side signal; inactive means no such curve, though single readings can be large or run the other way; the % refers to the polarisation; further: potency means the concentration at half of the fitted maximal effect; % of control where 0% means no effect
Target sequence (O00255 whole entry, looked up): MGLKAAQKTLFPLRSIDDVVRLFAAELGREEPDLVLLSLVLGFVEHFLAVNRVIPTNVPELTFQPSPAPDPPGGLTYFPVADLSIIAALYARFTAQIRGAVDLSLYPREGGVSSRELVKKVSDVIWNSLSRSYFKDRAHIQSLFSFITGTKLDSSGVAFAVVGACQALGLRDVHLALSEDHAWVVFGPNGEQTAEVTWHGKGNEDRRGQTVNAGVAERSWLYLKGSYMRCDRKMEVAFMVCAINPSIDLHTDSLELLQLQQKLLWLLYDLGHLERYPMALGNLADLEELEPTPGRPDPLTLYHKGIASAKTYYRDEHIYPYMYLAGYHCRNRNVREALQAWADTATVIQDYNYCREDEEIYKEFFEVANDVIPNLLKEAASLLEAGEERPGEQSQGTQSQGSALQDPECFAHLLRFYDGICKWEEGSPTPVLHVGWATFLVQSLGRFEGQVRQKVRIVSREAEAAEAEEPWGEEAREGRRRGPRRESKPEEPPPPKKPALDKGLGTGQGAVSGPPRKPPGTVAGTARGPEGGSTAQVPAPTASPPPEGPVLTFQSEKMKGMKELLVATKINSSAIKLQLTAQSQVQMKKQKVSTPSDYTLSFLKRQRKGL
CXXC DNA block = qHTS Fluorescence Polarization Assay for Inhibitors of MLL CXXC domain - DNA interaction. Histone-lysine N-methyltransferase 2A (Homo sapiens), Q03164. 290,000 tested, 0.037% active. Potency, µM (doses to about 115 µM), without a hit: top-dose activity change, negative = inhibition, most hits filed as inhibitors. MLL-CXXC / FITC-HOXA9 DNA fluorescence polarization; active means well fitted inhibition curve with a large enough effect in the polarisation, with a control signal flat, not every such curve was filed as active; inconclusive means small, poorly fitted or top-dose-only effect, or effect the other way, or a change in a side signal; inactive means no such curve, though single readings can be large or run the other way; the % refers to the polarisation; further: potency means the concentration at half of the fitted maximal effect
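Fluorescence polarization: 7 uM MLL-CXXC (stock) preincubated 5 min with compounds, then 50 nM fluorescein-HOX-A9 DNA (stock) added; 30 min ambient. Buffer 50 mM Tris-HCl pH 7.5, 50 mM NaCl, 1 mM DTT, 0.05% BSA.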
Menin MLL FP FL = qHTS Assay for Inhibitors Targeting the Menin-MLL Interaction in MLL Related Leukemias: Competition With Fluorescein Labeled MLL-derived Peptide. Fluorescence polarization, fluorescein-MLL peptide displacement from menin. FP activity change, % at 61.4 µM. 290,000 tested, under 10 active. AID 1766, 2009; active means well fitted curve in the direction sought with a large enough effect in the polarisation, not every such curve was filed as active; inconclusive means small, poorly fitted or top-dose-only effect, or effect the other way, or a change in a side signal; inactive means no such curve, though single readings can be large or run the other way; the % refers to the polarisation; further: % of control where 0% means no effect
ClpP mod = qHTS Assay for Activators of ClpP. ATP-dependent Clp protease proteolytic subunit (Bacillus subtilis (strain 168)), P80244. Potency, µM (top dose mostly 57.5 µM), without a hit: at the top dose activity change, negative = active. 340,000 tested, 1.9% active. purified B. subtilis ClpP, FRET peptide cleavage, 20 min; active means well fitted falling curve with a large enough effect; inconclusive means small, poorly fitted or top-dose-only effect; inactive means no such curve, though single readings can be large or run the other way; further: potency means the concentration at half of the fitted maximal effect; the source files actives as falling curves though it sought activators and does not explain the sign; nearly all actives have a fitted effect of over 65% in size
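Purified B. subtilis ClpP, 10 microg/mL final in Tris/HCl pH8 with KCl, BSA, glycerol and Tween-20, cleaved an Abz/nitrotyrosine-quenched decapeptide. Fluorescence (ex 320, em 430) was read at 0 and 20 min at room temperature. Delta was normalized to 5.8 microM ADEP and DMSO/no-enzyme controls.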
* hit, by the source's call; ? = inconclusive; . = not tested or not shown; ! = repeats disagree; [ ] = dose if it differs, or a comment. The entries come from a sample that favours hits as a whole.

SMILES | p53 reactivation | Menin MLL FP TR | CXXC DNA block | Menin MLL FP FL | ClpP mod
CC(C)CNC(=S)N(Cc1ccco1)Cc1cc2cc3c(cc2[nH]c1=O)OCCO3 | 14% | -7% | -5% | 8 | 32µM*
O=[N+]([O-])c1ccccc1S(=O)(=O)N1CCN(c2nc(-c3cccs3)nc3ccccc23)CC1 | . | . | . | . | -5%
Cc1ccc(CCNC(=O)c2ccc(CSCc3ccccc3Cl)o2)cc1 | . | . | . | . | -1%
COC(=O)c1ccccc1NC(=O)C1CC=CCC1C(=O)O (stereo not given) | -1% | 2% | 6% | 0 | 22µM*
CC1(C)Nc2cccc3c(N=Nc4ccc(N=Nc5ccccc5)c5ccccc45)ccc(c23)N1 | . | . | . | . | -24%
O=c1oc2ccc3ccccc3c2c2c1SC(C(F)(F)F)C2 (stereo not given) | 1% | -8% | 8% | 0 | 35µM*
CCOC(=O)c1ccc(S(=O)(=O)N2CCN(c3nc(-c4cccs4)nc4ccccc34)CC2)cc1 | . | . | . | . | 10µM*
CC1Cc2ccccc2N1C(=O)COc1nc2ccccc2nc1N1CCOCC1 (stereo not given) | -1% | -5% | 8% | 9 | 28µM*
C=C(C)CSc1nc2sc3c(c2c(=O)n1-c1ccccc1)CCC(C)C3 (stereo not given) | . | . | . | . | -1%
CCc1ccccc1NC(=O)CN1C(=O)CCSc2ccc(S(=O)(=O)N3CCCC3)cc21 | . | . | . | . | -1%
COC(=O)CSc1nc(-c2ccc(C)cc2)c2c(c1C#N)CCCC2 | 7% | -16% | 4% | 3 | 28µM*
Cc1ccc(NC(=O)C(C)OC(=O)c2ccc(Cl)nc2)cc1S(=O)(=O)N1CCOCC1 (stereo not given) | -3% | . | . | . | 28µM*
CCCCNC(=O)C(CC)n1c(SCc2cccc(F)c2)nc2ccncc21 (stereo not given) | . | . | . | . | -14%
Cc1cn2c(=O)c(S(=O)(=O)Nc3ccc(OC(F)(F)F)cc3)c(C)nc2s1 | . | . | . | . | -1%
CC1(C)CC(=O)c2cc(C(=O)NCc3ccco3)c(=O)n(-c3ccccc3)c2C1 | -6% | -14% | 7% | 0 | 28µM*
COc1cccc(N=Nc2ccc(O)c3ncccc23)c1 | ? | ? | 3% | 0 | .
Cc1ccc(Cl)cc1NC(=O)Nc1nnc(N2CCCC(C)C2)s1 (stereo not given) | . | . | . | . | 0%
CCOC(=O)C(=O)N=Nc1c(O)[nH]c2ccccc12 | -1% | 15% | 19% | 1 | 22µM*
COc1cc(/C=C/c2nc3ccccc3c(=O)[nH]2)ccc1OC(F)F | 19% | 38% | 4% | 6 | 25%
CN1CCc2c(OCC(=O)N3N=C(c4cccs4)CC3c3ccc(F)cc3)cccc2C1=O (stereo not given) | -12% | -15% | 8% | 28 | ?
Fc1ccc(Cn2cccc2C2=NC(c3ccccc3)CO2)cc1 (stereo not given) | ? | -16% | 10% | 2 | 20µM*
CN(C)c1ccc(/C=C/c2ncnc3ccccc23)cc1 | . | . | . | . | 1%
c1cncc(-c2noc(-c3cccc4ccccc34)n2)c1 | ? | 0% | 1% | 3 | 35µM*
COC(=O)c1cc(Cl)c(NC(=O)/C=C/c2ccc(OC)c(OC)c2)cc1OC | -8% | -7% | -6% | 2 | 28µM*
O=C(c1ccccc1)N1CCc2cc(CNS(=O)(=O)c3ccc(Cl)s3)ccc21 | . | . | . | . | 0%
SMILES | p53 reactivation | Menin MLL FP TR | CXXC DNA block | Menin MLL FP FL | ClpP mod
CCN(Cc1ccccc1)c1ccc(/C=C/c2nccc3ccccc23)cc1 | . | . | . | . | 0%
COC(CNC(=O)c1ccc2nc3ccccc3c(=O)n2c1)OC | 4% | -27% | 46% | 3 | .
COc1cccc(NC(=O)Cn2c(=O)n(-c3ccccc3)c(=O)c3ccc(C(=O)NCc4ccc5c(c4)OCO5)cc32)c1 | . | . | . | . | 0%
CC1=CC(c2ccc(Cl)cc2)n2nc(NS(=O)(=O)c3ccc(C)cc3)nc2N1 (stereo not given) | -4% | -4% | -7% | 0 | 22µM*
O=C(O)c1c[nH]c2c(C(F)(F)F)cccc2c1=O | 1% | -8% | -12% | -1 | -24%
CCOC(=O)CNC(=O)C1CCCCC1 | . | . | . | . | 2%
Cc1cc(C)c(NC(=O)COCc2cc(-c3cccs3)on2)c(C)c1 | . | . | . | . | 2%
Cc1nc2ccc(NC(=O)N3CCSCC3)cc2nc1C | 6% | 4% | 0% | 1 | 25µM*
CCOC(=O)c1nn(-c2ccc(C)cc2)c(=O)cc1OCC(=O)Nc1ccc(OC)cc1 | 9% | . | . | . | 8.9µM*
CCCCC/C(C=O)=C/c1ccccc1 | . | -5% | -1% | 2 | .
Cc1ccc(C)c2[nH]c(=O)c(C(c3nnnn3C3CCCC3)N3CCOCC3)cc12 (stereo not given) | -1% | -9% | 7% | 1 | 25µM*
COc1ccc2nc(N(Cc3cccnc3)C(C)=O)sc2c1 | . | . | . | . | 0%
O=C(O)CCc1ccc(-c2ccccc2)n1CC(=O)O | 15% | -15% | -5% | 3 | 32µM*
COc1ccc(-c2nc(C#N)c(N3CCN(c4cccc(Cl)c4)CC3)o2)cc1OC | 1% | 7% | 6% | 0 | 28µM*
CSCC[C@H](NC(=O)[C@H](CCC(N)=O)NC(=O)[C@H](CCCCN)NC(=O)[C@H](CCCNC(=N)N)NC(=O)[C@H](Cc1ccc(O)cc1)NC(=O)[C@H](CCCNC(=N)N)NC(=O)[C@H](CO)NC(=O)[C@H](Cc1ccc(O)cc1)NC(=O)[C@H](CO)NC(=O)[C@H](CC(=O)O)NC(=O)[C@@H](NC(=O)[C@@H](N)Cc1ccccc1)[C@@H](C)O)C(=O)N[C@@H](C)C(=O)N[C@H](C(=O)N[C@@H](CCCCN)C(=O)N[C@@H](CCCCN)C(=O)N[C@@H](Cc1ccc(O)cc1)C(=O)N[C@@H](CC(C)C)C(=O)N[C@@H](C)C(=O)N[C@@H](C)C(=O)N[C@H](C(=O)N[C@@H](CC(C)C)C(=O)NCC(=O)N[C@@H](CCCCN)C(=O)N[C@@H](CCCNC(=N)N)C(=O)N[C@@H](Cc1ccc(O)cc1)C(=O)N[C@@H](CCCCN)C(=O)N[C@@H](CCC(N)=O)C(=O)N[C@@H](CCCNC(=N)N)C(=O)N[C@H](C(=O)N[C@@H](CCCCN)C(=O)N[C@@H](CC(N)=O)C(=O)N[C@@H](CCCCN)C(N)=O)C(C)C)C(C)C)C(C)C | . | -12% | . | -4 | .
COc1cc2cc(CNc3ccc(C)cc3)c(=O)n(CC(=O)Nc3ccc(F)cc3F)c2cc1OC | . | . | . | . | 4%
O=C(CSc1ccccc1F)NCCN1C(=O)CSC1=O | 9% | . | . | . | 1%
Cc1cc(=O)oc2cc(NC(=O)C(C)Oc3cccc(Cl)c3)ccc12 (stereo not given) | 12% | . | . | . | 10µM*
COc1cc(/C=N/Nc2nc(Nc3ccc(C)cc3)nc(-n3nc(C)cc3C)n2)cc(OC)c1OC | 0% | 16% | 6% | 5 | 28µM*
C=C(Br)COC(c1ccco1)[C@H](Cc1ccccc1)NC(=O)OC(C)(C)C (stereo not given in full) | . | . | . | . | -1%
O/N=C(/C[n+]1csc2ccccc21)c1ccccc1 | . | . | . | . | 2%
NC(=O)Cn1cc(C(=O)c2cccs2)c2ccccc21 | -2% | 6% | 4% | 3 | 20µM*
O=C(Nc1c(Cl)cc(Cl)cc1-c1nc2ccccc2s1)c1ccc(Br)o1 | -16% | ? | 18% | 2 | 25µM*
CC[N+](C)(C)c1ccc(/C=C/c2ccnc3ccccc23)cc1 | . | . | . | . | -1%
